Test results published in PMC4336329 (PLoS ONE, 2015).
Hit rate of the full screen: of about 310,000 compounds, about 14,000 (4.5%) showed an effect of 50% or more. Effects have a minus sign here. The sample as a whole holds a higher share of strong results than the screen did.

target: human ether-à-go-go-related gene (hERG) potassium channel (human, UniProt Q12809); test: primary screen, population patch clamp on CHO cells stably expressing hERG; higher = less effect of the substance
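Also: peak tail current of the secondary pulse compared with the same well before compound.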

Chain of human ether-à-go-go-related gene (hERG) potassium channel (Q12809 whole entry, looked up): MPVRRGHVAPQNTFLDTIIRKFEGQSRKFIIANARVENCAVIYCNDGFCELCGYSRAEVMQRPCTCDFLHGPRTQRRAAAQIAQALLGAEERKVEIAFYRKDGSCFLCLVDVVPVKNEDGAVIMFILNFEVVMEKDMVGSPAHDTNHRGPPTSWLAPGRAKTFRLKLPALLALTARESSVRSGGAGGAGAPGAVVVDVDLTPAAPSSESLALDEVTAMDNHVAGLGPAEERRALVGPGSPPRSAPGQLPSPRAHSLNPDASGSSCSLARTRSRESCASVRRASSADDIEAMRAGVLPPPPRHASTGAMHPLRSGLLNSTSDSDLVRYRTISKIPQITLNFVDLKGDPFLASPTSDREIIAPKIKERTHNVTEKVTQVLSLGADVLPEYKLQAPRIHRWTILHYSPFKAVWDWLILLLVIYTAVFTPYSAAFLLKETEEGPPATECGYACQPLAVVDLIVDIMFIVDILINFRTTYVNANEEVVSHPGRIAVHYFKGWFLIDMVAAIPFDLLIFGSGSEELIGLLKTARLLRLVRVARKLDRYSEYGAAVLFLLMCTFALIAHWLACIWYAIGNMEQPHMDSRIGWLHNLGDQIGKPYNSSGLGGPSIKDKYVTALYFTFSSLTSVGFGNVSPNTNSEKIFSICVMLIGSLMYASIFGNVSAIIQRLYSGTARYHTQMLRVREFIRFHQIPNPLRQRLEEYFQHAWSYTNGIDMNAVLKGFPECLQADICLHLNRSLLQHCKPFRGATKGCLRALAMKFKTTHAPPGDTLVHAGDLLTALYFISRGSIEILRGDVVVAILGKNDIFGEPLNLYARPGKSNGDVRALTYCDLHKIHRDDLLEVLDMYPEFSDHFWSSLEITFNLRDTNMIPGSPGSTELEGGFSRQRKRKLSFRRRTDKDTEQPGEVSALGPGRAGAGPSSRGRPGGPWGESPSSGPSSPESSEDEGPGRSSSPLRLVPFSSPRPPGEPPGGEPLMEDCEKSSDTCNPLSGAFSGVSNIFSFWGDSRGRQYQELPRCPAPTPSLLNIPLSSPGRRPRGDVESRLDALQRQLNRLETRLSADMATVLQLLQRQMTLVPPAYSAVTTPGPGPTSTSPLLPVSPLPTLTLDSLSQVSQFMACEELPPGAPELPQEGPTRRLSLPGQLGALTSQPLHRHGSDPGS

| Compound | hERG current change (%, negative = inhibition) at 10uM [%] |
| --- | --- |
| O=C(CSc1cc([N+](=O)[O-])cc(S(=O)(=O)Cc2ccccc2)c1)NC1CC1 | -9.88 |
| Cn1c(C(=O)NC2CC2)cc(=O)n(C)c1=O | -8 |
| CS(=O)(=O)c1ccc(-n2c(=O)n(Cc3ccccc3)c(=O)c3[nH]cnc32)cc1 | -45.7 |
| CN(CC(=O)Nc1ccccc1Br)C(=O)c1ccccc1-c1nc2ccccc2s1 | -26.3 |
| Cc1ccc(CNC(=O)Cn2cccc2C(=O)c2ccccc2)cc1 | 1.89 |
| O=C(Nc1cc(S(=O)(=O)N2CCOCC2)ccc1-n1cncn1)c1ccc(Cl)cc1 | -50.4 |
| CCOC(=O)C1CCN(S(=O)(=O)c2ccc3oc(=O)ccc3c2)CC1 | -77 |
| CCOc1ccc(C(=O)N2CCN(Cc3ccccc3)CC2)cc1 | -69.3 |
| COc1ccc(OC)c(/C=C/C(=O)OCC(=O)NCc2cccs2)c1 | 17.8 |
| Cc1cc(NC(=O)C2CCCN2C(=O)Nc2cccc(Cl)c2)ccc1-n1cnnn1 (stereo not shown) | -48.3 |
| CN(CCOc1ccc(Cl)cc1)C(=O)C1CCN(C(=O)c2ccc(Cl)cc2)CC1 | -75.4 |
| CCCn1c(SCC(=O)N2CCN(c3ccccc3)CC2)nc2ccccc2c1=O | -56.7 |
| CCn1c(/C=C2\C(=O)Nc3ccccc32)nc2ccccc2c1=O | -18.3 |
| N#Cc1ccc(CSc2ccc(S(=O)(=O)N3CCCC3)cn2)cc1 | -67.2 |
| CCC(=O)N1CCN(c2ccc(NC(=O)c3ccc4c(c3)OCO4)cc2)CC1 | -0.905 |
| O=C(O)C(Cc1ccc(Cl)cc1)NS(=O)(=O)c1ccc(Cl)cc1 (stereo not shown) | 27.1 |
| CCN(c1ccccc1)S(=O)(=O)c1cccc(C(=O)N(C)CCOc2ccccc2)c1 | -3.95 |
| CCCc1cc(=O)oc2cc(C)cc(OC(C)C(=O)NCc3ccncc3)c12 (stereo not shown) | -69.5 |
| CCOc1ccc2c(c1)sc(N)[n+]2Cc1cc(C)cc2cccnc12.[Br-] | -74.9 |
| CC(C)n1c(SCC(=O)Nc2nc3c(s2)CCCC3)nc2c1c(=O)n(C)c(=O)n2C | -59.2 |
| O=C(CSc1nnc2ccc(-c3ccc(F)cc3)nn12)N1CCCC1 | -13.5 |
| CCN1CCCC1CN(Cc1cc2ccc(C)cc2[nH]c1=O)C(=S)Nc1ccc(OC)cc1 (stereo not shown) | 25.3 |

| Compound | hERG current change (%, negative = inhibition) at 10uM [%] |
| --- | --- |
| COc1cc(CN2CCC(Oc3cc(C(=O)NC4CC4)ccc3OC)CC2)cc(OC)c1 | -72.8 |
| Cc1oc2c(C)c3oc(=O)c(CCC(=O)NCCCN4CCCC4=O)c(C)c3cc2c1C | -14.8 |
| COc1ccc(NC(=O)CSc2nnc(CNC(=O)c3ccco3)o2)cc1 | 11.8 |
| O=C(OCC(=O)N1CCc2ccccc2C1)c1cccnc1Cl | -0.321 |
| Cc1ccc(CN2C(=O)CCC2C(=O)NCCN(CC(C)C)CC(C)C)cc1 (stereo not shown) | -13.4 |
| COC(=O)C1=C(c2ccc(C(C)=O)cc2)C[C@@H]2CC[C@H]1N2C(=O)N1CCCC1 | 0.9 |
| Cc1cccc(CSc2nnc(CCNC(=O)OC(C)(C)C)o2)c1 | -7.22 |
| CCC(C)C(NC(=O)C1CCC(C)CC1)C(=O)NCCc1ccc(S(N)(=O)=O)cc1 (stereo not shown) | 4.32 |
| Cl.O=C(COc1ccccc1)N1CCN(CC(O)COc2ccccc2)CC1 (stereo not shown) | -50.8 |
| CN1CCC(N(C)C(=S)Nc2ccc(SC(F)F)cc2)CC1 | -56.6 |
| Cc1cc(C)cc(NC(=S)N2CCN(c3ccc(F)cc3)CC2)c1 | -8.95 |
| NC(=O)C1CCN(C(=O)COc2ccc3c(c2)oc(=O)c2ccccc23)CC1 | 3.62 |
| CCCn1c(=O)c(C(=O)NCc2ccccc2)c(O)c2ccccc21 | 7.64 |
| Cc1csc2nc(CSc3ccc(Cl)cc3)cn12 | -27.3 |
| CCN(C(=O)COC(=O)c1ccc(C)c(S(=O)(=O)N2CCCCC2)c1)C1CCS(=O)(=O)C1 (stereo not shown) | -66.5 |
| Nc1c(N2CCN(c3ccccc3)CC2)c2ccccc2oc1=O | -50.1 |
| Cc1ccc(-c2nc(P(=O)(c3ccccc3)c3ccccc3)c(N3CCOCC3)o2)cc1 | -38.3 |
| O=C(c1cccc(C(F)(F)F)c1)N1CCC(O)(CS(=O)(=O)Cc2ccccc2Cl)CC1 | -8.87 |
| O=C(O)c1cc(OCc2ccccc2)cc(OCc2ccccc2)c1 | 10.8 |
| O=C(CN(C(=O)Cn1nnc(-c2cccs2)n1)c1ccc2c(c1)OCCO2)NC1CCCCC1 | -13.2 |
| COc1ccc(S(=O)(=O)N(CC(=O)Nc2ccc3c(c2)OCO3)c2ccccc2OC)cc1 | 18.5 |
| CCOc1ccccc1NC(=O)Cn1c(-c2ccc(Cl)cc2)noc1=O | -2.01 |

| Compound | hERG current change (%, negative = inhibition) at 10uM [%] |
| --- | --- |
| Cc1ccc(CSc2nc3ccccc3c(=O)n2CCCC(=O)NCc2ccco2)cc1 | -2.71 |
| NC(=O)c1ccc(NC(=O)CN2CCN(c3ccc(Cl)cc3)CC2)cc1 | -51.3 |
| Oc1ccc(-c2sc(Nc3ccccc3)n[n+]2-c2ccc(F)cc2)cc1.[Cl-] | -1.63 |
| O=C(C[n+]1ccc(/C=N/O)cc1)N(Cc1ccccc1)Cc1ccccc1.[Cl-] | 0.798 |
| CCCN1C(=O)/C(=C/c2nc3ccccc3c(=O)[nH]2)c2ccccc21 | 1.75 |
| Cc1cc(CNC(=O)CCc2nnc(CCCCc3ccccc3)o2)nn1C | 38.1 |
| CCC1CCCCN1C(=O)CCc1nnc(C2CCCCC2)o1 (stereo not shown) | -55 |
| CCOCCNC(=O)c1ccccc1C(=O)NCCOCC | -11.1 |
| COc1cc2nc(SCC(=O)NCCc3ccccc3)n(Cc3ccco3)c(=O)c2cc1OC | -43.3 |
| CCOc1ccc(CCNC(=O)c2nnc(Cc3ccc(F)cc3)o2)cc1OCC | -1.78 |
| CN1CCN(C(=O)/C(=C\c2cccs2)NC(=O)c2ccccc2)CC1 | -75.3 |
| Cc1cc(C(=O)N2CCN(Cc3ccc4c(c3)OCO4)CC2)on1 | -4.02 |
| COC(=O)C(C#N)c1nc2ccccc2nc1N1CCCC1 (stereo not shown) | -0.357 |
| CCOC(=O)Cc1cc(=O)n2[nH]c(-c3ccccc3)c(-c3ccccc3)c2n1 | -18 |
| O=C(CNC(=S)N(Cc1ccccc1F)C1CCCCC1)NC1CC1 | -4.74 |
| Cc1cc(NC(=O)c2cccnc2)ccc1NC(=O)c1cc2ccccc2o1 | 11.1 |
| CCOc1cc(/C=N/Nc2cc(C)nc3ccc(C)cc23)ccc1O | 11.1 |
| Cn1nc(C(=O)Nc2nc3ccc(S(C)(=O)=O)cc3s2)ccc1=O | -20.7 |
| O=C(O)c1ccc(/C=N/NC(=O)C2CC2(c2ccccc2)c2ccccc2)cc1 (stereo not shown) | 17.9 |
| Cc1nnc(NC(=O)c2csc3c2CCC(C)C3)s1 (stereo not shown) | 13.9 |
| CC(C)CC(NC(=O)C1CCC(C)CC1)C(=O)NCc1ccccn1 (stereo not shown) | 18 |
| CCCCS(=O)CC(CS(=O)CCCC)OC(=O)c1ccc(C)cc1 (stereo not shown) | -49.2 |

| Compound | hERG current change (%, negative = inhibition) at 10uM [%] |
| --- | --- |
| O=C(CCSCCc1ccccn1)Nc1c(F)c(F)c(F)c(F)c1F | -23.3 |
| Cc1ccc(/C=N/NC(=O)C(NC(=O)c2ccccc2)c2n[nH]c(=O)c3ccccc23)cc1 (stereo not shown) | -2.54 |
| N#CCC(=O)NNC(=S)NC(=O)C(c1ccccc1)c1ccccc1 | 5.41 |
| CC(C)OCC1CC(CC(=O)Nc2ccc([N+](=O)[O-])cc2)C(=O)O1 (stereo not shown) | -34.1 |
| COc1ccccc1NC(=O)CSc1nnc(C)n1Cc1ccccc1 | -34.5 |
| COc1ccc2cc3cc(C(=O)N4CCN(c5ccccc5)CC4)oc3nc2c1 | 13.2 |
| COc1ccccc1/C=N/NC(=O)c1cccc(NC(=O)c2ccccc2C)c1 | -4.64 |
| COc1ccc(NC(=O)CN(C)C(=O)c2ccc(N3CCCC3)c([N+](=O)[O-])c2)cc1 | -54 |
| CCC(C)[C@H](NC(=O)N1CCn2c1nc1ccccc12)C(=O)NCCc1ccccc1 (stereo partly shown) | -2.42 |
| O=C(OCn1ncc(Cl)c(Cl)c1=O)c1ccc(F)cc1 | -3.74 |
| CC(=O)OC[C@]1(OC(C)=O)C[C@@]23CC[C@H]4[C@@](C)(CCC[C@@]4(C)C(=O)O)[C@@H]2CC[C@@H]1C3 | 4.84 |
| CCN1C(=O)[C@H]2[C@@H](c3ccc(C)cc3)N3C(=O)N(c4cccc(F)c4)C(=O)[C@@]3(C)[C@H]2C1=O | 3.13 |
| O=c1c(Cl)c(NCC2CCCO2)cnn1C12CC3CC(CC(C3)C1)C2 (stereo not shown) | -29.3 |
| CC(=O)N(CCN(C)C)c1nc2cc3c(cc2s1)OCCO3.Cl | 10.6 |
| CCCCOc1ccc(C(=O)N/C(=C/C=C/c2ccccc2)C(=O)NC)cc1 | -75.2 |
| CCOC(=O)c1c(C)n(C)c2ccc(O)c(CN3CCCCC3)c12 | -55.5 |
| O=c1c2ccccc2n2c(-c3cccc(Cl)c3)nnc2n1Cc1ccccc1 | -11.8 |
| CCCCCn1nc(C(=O)N(CCOC)c2c(N)n(CCCC)c(=O)[nH]c2=O)c2ccccc2c1=O | -3.44 |
| Cc1nnc(NC(=O)CSc2ccc3nnc(-c4ccccn4)n3n2)s1 | -9.79 |
| C/C(=N/Nc1ccc(F)cc1)c1ccc(Cl)s1 | 8.69 |
| O=C(c1ccccc1)N1CCN(CCc2ccccc2)CC1 | -43.6 |
| O=C(NCc1ccc(F)cc1)C(=O)NCC1OCCN1C(=O)c1cccs1 (stereo not shown) | -4.15 |
